Common to all, as to experiment: PBM; 200 nM protein, PBS
Holding throughout (conditions): dsDNA, one strand shown

Test [1] has as its target HOXC9 (Homo sapiens, UniProt P31274 178-260, K195R).
For test [2], the target named is T1, PAX4 (Homo sapiens, UniProt O43316 9-242, R200K).
T1 sequence: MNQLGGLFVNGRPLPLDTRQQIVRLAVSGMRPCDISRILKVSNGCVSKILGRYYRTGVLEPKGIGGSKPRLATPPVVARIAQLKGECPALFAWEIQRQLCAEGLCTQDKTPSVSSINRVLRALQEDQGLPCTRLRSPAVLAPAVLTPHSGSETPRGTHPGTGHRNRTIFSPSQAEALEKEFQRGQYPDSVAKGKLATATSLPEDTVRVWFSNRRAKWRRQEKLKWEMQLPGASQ

Test [3] addresses HOXC9 (Homo sapiens, UniProt P31274 178-260).
In test [4] the target is HOXC9 (Homo sapiens, UniProt P31274 178-260, R193K).
In test [5] the target is HOXC9 (Homo sapiens, UniProt P31274 178-260, R222W).
Test [6] concerns the target SHOX (Homo sapiens, UniProt O15266 103-189).
The target in test [7] is HOXD13 (Homo sapiens, UniProt P35453 263-343, T313R).
Test [8] concerns the target SHOX (Homo sapiens, UniProt O15266 103-189, R173C).
For test [9], the target named is HOXD13 (Homo sapiens, UniProt P35453 263-343).
Test [10] deals with HOXD13 (Homo sapiens, UniProt P35453 263-343, T313A).
For test [11], the target named is HOXB9 (Homo sapiens, UniProt P17482 171-250, T197M).
Test [12] deals with T2, VENTX (Homo sapiens, UniProt O95231 78-163).
T2 sequence: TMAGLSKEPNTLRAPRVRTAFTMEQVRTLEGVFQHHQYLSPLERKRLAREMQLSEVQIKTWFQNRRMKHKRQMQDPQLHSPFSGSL

Test [13] has as its target HOXA7 (Homo sapiens, UniProt P31268 116-202).
In test [14] the target is HOXC10 (Homo sapiens, UniProt Q9NYD6 254-340).
Test [15] addresses HOXB6 (Homo sapiens, UniProt P17509 132-218, K202E).
Test [16] deals with HOXB9 (Homo sapiens, UniProt P17482 171-250).
In test [17] the target is HOXC10 (Homo sapiens, UniProt Q9NYD6 254-340, K271E).
The target in test [18] is HOXB9 (Homo sapiens, UniProt P17482 171-250, R186Q).
Test [19] has as its target HOXA7 (Homo sapiens, UniProt P31268 116-202, W177C).
For test [20], the target named is HOXB6 (Homo sapiens, UniProt P17509 132-218).

Results on 12 sequences are retold here after publication PMC11006913.

SHOX (Homo sapiens, UniProt O15266 103-189), sequence (O15266 103-189): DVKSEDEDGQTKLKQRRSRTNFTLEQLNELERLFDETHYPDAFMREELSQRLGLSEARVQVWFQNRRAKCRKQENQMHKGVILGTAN
SHOX (Homo sapiens, UniProt O15266 103-189, R173C), sequence (O15266 103-189 R173C): as the sequence (O15266 103-189) above, with R71C counted along it
HOXC9 (Homo sapiens, UniProt P31274 178-260, K195R), sequence (P31274 178-260 K195R): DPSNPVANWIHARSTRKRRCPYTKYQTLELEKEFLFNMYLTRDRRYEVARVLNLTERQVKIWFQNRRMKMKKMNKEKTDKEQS
HOXB6 (Homo sapiens, UniProt P17509 132-218, K202E), sequence (P17509 132-218 K202E): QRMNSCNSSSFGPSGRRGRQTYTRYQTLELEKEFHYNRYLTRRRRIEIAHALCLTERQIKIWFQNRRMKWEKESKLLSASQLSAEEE
HOXC10 (Homo sapiens, UniProt Q9NYD6 254-340, K271E), sequence (Q9NYD6 254-340 K271E): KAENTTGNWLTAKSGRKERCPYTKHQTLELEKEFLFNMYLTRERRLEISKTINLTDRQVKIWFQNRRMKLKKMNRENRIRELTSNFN
HOXA7 (Homo sapiens, UniProt P31268 116-202), sequence (P31268 116-202): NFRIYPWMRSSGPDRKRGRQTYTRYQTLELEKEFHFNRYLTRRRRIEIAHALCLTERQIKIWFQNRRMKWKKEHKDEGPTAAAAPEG
HOXC10 (Homo sapiens, UniProt Q9NYD6 254-340), sequence (Q9NYD6 254-340): as the sequence (Q9NYD6 254-340 K271E) above, with E18K counted along it
HOXD13 (Homo sapiens, UniProt P35453 263-343, T313A), sequence (P35453 263-343 T313A): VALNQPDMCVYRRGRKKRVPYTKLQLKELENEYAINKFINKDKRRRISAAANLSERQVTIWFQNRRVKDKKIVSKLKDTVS
HOXA7 (Homo sapiens, UniProt P31268 116-202, W177C), sequence (P31268 116-202 W177C): as the sequence (P31268 116-202) above, with W62C counted along it
HOXB6 (Homo sapiens, UniProt P17509 132-218), sequence (P17509 132-218): as the sequence (P17509 132-218 K202E) above, with E71K counted along it
HOXB9 (Homo sapiens, UniProt P17482 171-250, R186Q), sequence (P17482 171-250 R186Q): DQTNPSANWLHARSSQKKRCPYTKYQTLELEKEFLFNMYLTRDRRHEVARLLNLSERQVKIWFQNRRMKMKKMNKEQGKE
HOXB9 (Homo sapiens, UniProt P17482 171-250, T197M), sequence (P17482 171-250 T197M): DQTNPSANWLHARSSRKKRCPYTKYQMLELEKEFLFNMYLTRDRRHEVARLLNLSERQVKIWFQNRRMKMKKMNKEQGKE
HOXB9 (Homo sapiens, UniProt P17482 171-250), sequence (P17482 171-250): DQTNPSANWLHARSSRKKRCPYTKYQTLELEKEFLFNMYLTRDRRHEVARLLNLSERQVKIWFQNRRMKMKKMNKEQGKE
HOXC9 (Homo sapiens, UniProt P31274 178-260, R222W), sequence (P31274 178-260 R222W): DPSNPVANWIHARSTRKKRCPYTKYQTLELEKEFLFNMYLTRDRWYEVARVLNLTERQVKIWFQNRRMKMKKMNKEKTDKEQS
HOXC9 (Homo sapiens, UniProt P31274 178-260), sequence (P31274 178-260): as the sequence (P31274 178-260 R222W) above, with W45R counted along it
HOXC9 (Homo sapiens, UniProt P31274 178-260, R193K), sequence (P31274 178-260 R193K): as the sequence (P31274 178-260 R222W) above, with R16K, W45R counted along it
HOXD13 (Homo sapiens, UniProt P35453 263-343, T313R), sequence (P35453 263-343 T313R): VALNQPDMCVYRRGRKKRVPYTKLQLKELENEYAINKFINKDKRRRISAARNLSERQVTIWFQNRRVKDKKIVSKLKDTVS
HOXD13 (Homo sapiens, UniProt P35453 263-343), sequence (P35453 263-343): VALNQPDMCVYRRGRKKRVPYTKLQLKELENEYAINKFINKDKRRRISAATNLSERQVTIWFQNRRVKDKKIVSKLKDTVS

In the case of CGAGGGTC, the binding signal in test [1] was 9.55 upbm affinity estimate (log intensity, higher = more binding, comparable within an allelic series); in test [2], 8.99 upbm affinity estimate (log intensity, higher = more binding, comparable within an allelic series); in [3], 9.61 upbm affinity estimate (log intensity, higher = more binding, comparable within an allelic series); in test [4], 9.61 upbm affinity estimate (log intensity, higher = more binding, comparable within an allelic series); in test [5], 9.69 upbm affinity estimate (log intensity, higher = more binding, comparable within an allelic series).
Regarding CCGCAAGG, the binding signal in test [6] was 7.17 upbm affinity estimate (log intensity, higher = more binding, comparable within an allelic series); in test [7] it was 9.53 upbm affinity estimate (log intensity, higher = more binding, comparable within an allelic series); in test [8], 7.2 upbm affinity estimate (log intensity, higher = more binding, comparable within an allelic series); in test [9], 9.5 upbm affinity estimate (log intensity, higher = more binding, comparable within an allelic series); in test [10] it was 9.67 upbm affinity estimate (log intensity, higher = more binding, comparable within an allelic series).
In the case of GACGCCGC, the binding signal in test [2] is 9.17 upbm affinity estimate (log intensity, higher = more binding, comparable within an allelic series).
As for CTCATTAA, the binding signal is 11.5 upbm affinity estimate (log intensity, higher = more binding, comparable within an allelic series) in test [6]; 10.1 upbm affinity estimate (log intensity, higher = more binding, comparable within an allelic series) in [11]; 12.5 upbm affinity estimate (log intensity, higher = more binding, comparable within an allelic series) in test [1]; 12.8 upbm affinity estimate (log intensity, higher = more binding, comparable within an allelic series) in test [12]; 11.5 upbm affinity estimate (log intensity, higher = more binding, comparable within an allelic series) in test [13]; 12.2 upbm affinity estimate (log intensity, higher = more binding, comparable within an allelic series) in test [14]. In addition, the binding signal is 11.6 upbm affinity estimate (log intensity, higher = more binding, comparable within an allelic series) in test [2]; 9.97 upbm affinity estimate (log intensity, higher = more binding, comparable within an allelic series) in test [15]; 11.8 upbm affinity estimate (log intensity, higher = more binding, comparable within an allelic series) in test [16]; 12.6 upbm affinity estimate (log intensity, higher = more binding, comparable within an allelic series) in test [3]; 10.7 upbm affinity estimate (log intensity, higher = more binding, comparable within an allelic series) in [7]; 9.2 upbm affinity estimate (log intensity, higher = more binding, comparable within an allelic series) in test [8]. For the same sequence, the binding signal was 12.5 upbm affinity estimate (log intensity, higher = more binding, comparable within an allelic series) in [4]; 11.9 upbm affinity estimate (log intensity, higher = more binding, comparable within an allelic series) in [9]; 12 upbm affinity estimate (log intensity, higher = more binding, comparable within an allelic series) in test [17]; 11.7 upbm affinity estimate (log intensity, higher = more binding, comparable within an allelic series) in [10]; 11.5 upbm affinity estimate (log intensity, higher = more binding, comparable within an allelic series) in [18]; 10.9 upbm affinity estimate (log intensity, higher = more binding, comparable within an allelic series) in test [5]. For the same sequence, the binding signal in test [19] was 8.81 upbm affinity estimate (log intensity, higher = more binding, comparable within an allelic series); in test [20] it was 11.9 upbm affinity estimate (log intensity, higher = more binding, comparable within an allelic series).
Take GACTGGCC: the binding signal is 7.34 upbm affinity estimate (log intensity, higher = more binding, comparable within an allelic series) in test [6] and 7.31 upbm affinity estimate (log intensity, higher = more binding, comparable within an allelic series) in test [8].
Regarding AGCCTGGG, the binding signal in test [6] was 7.06 upbm affinity estimate (log intensity, higher = more binding, comparable within an allelic series); in [8] it was 7.22 upbm affinity estimate (log intensity, higher = more binding, comparable within an allelic series).
For the sequence ATTAATGG, the binding signal in test [11] is 10.3 upbm affinity estimate (log intensity, higher = more binding, comparable within an allelic series); in test [1], 12.9 upbm affinity estimate (log intensity, higher = more binding, comparable within an allelic series); in test [12] it was 12.7 upbm affinity estimate (log intensity, higher = more binding, comparable within an allelic series); in test [13], 12 upbm affinity estimate (log intensity, higher = more binding, comparable within an allelic series); in test [14], 12.4 upbm affinity estimate (log intensity, higher = more binding, comparable within an allelic series); in [2], 11.7 upbm affinity estimate (log intensity, higher = more binding, comparable within an allelic series). The binding signal in test [15] was 10.2 upbm affinity estimate (log intensity, higher = more binding, comparable within an allelic series); in test [16], 12.3 upbm affinity estimate (log intensity, higher = more binding, comparable within an allelic series); in [3] it was 12.9 upbm affinity estimate (log intensity, higher = more binding, comparable within an allelic series); in test [4], 12.9 upbm affinity estimate (log intensity, higher = more binding, comparable within an allelic series); in test [17] it was 12.2 upbm affinity estimate (log intensity, higher = more binding, comparable within an allelic series); in test [10], 11.6 upbm affinity estimate (log intensity, higher = more binding, comparable within an allelic series). The binding signal is 12 upbm affinity estimate (log intensity, higher = more binding, comparable within an allelic series) in test [18]; 11.2 upbm affinity estimate (log intensity, higher = more binding, comparable within an allelic series) in test [5]; 8.96 upbm affinity estimate (log intensity, higher = more binding, comparable within an allelic series) in [19]; 12.4 upbm affinity estimate (log intensity, higher = more binding, comparable within an allelic series) in test [20].
For the sequence CATTAATG, the binding signal in test [11] was 10.3 upbm affinity estimate (log intensity, higher = more binding, comparable within an allelic series); in test [1], 12.8 upbm affinity estimate (log intensity, higher = more binding, comparable within an allelic series); in test [12], 12.5 upbm affinity estimate (log intensity, higher = more binding, comparable within an allelic series); in [13], 12 upbm affinity estimate (log intensity, higher = more binding, comparable within an allelic series); in test [14], 12.3 upbm affinity estimate (log intensity, higher = more binding, comparable within an allelic series); in test [2] it was 11.8 upbm affinity estimate (log intensity, higher = more binding, comparable within an allelic series). The binding signal in test [15] was 10.3 upbm affinity estimate (log intensity, higher = more binding, comparable within an allelic series); in test [16], 12.1 upbm affinity estimate (log intensity, higher = more binding, comparable within an allelic series); in [3], 12.9 upbm affinity estimate (log intensity, higher = more binding, comparable within an allelic series); in test [4], 12.8 upbm affinity estimate (log intensity, higher = more binding, comparable within an allelic series); in [17] it was 12.2 upbm affinity estimate (log intensity, higher = more binding, comparable within an allelic series); in test [10], 11.6 upbm affinity estimate (log intensity, higher = more binding, comparable within an allelic series). Further, the binding signal was 11.9 upbm affinity estimate (log intensity, higher = more binding, comparable within an allelic series) in test [18]; 11 upbm affinity estimate (log intensity, higher = more binding, comparable within an allelic series) in test [5]; 8.9 upbm affinity estimate (log intensity, higher = more binding, comparable within an allelic series) in test [19]; 12.4 upbm affinity estimate (log intensity, higher = more binding, comparable within an allelic series) in [20].
As to TAAATTAA, the binding signal in test [6] is 11.8 upbm affinity estimate (log intensity, higher = more binding, comparable within an allelic series); in test [11] it was 9.99 upbm affinity estimate (log intensity, higher = more binding, comparable within an allelic series); in test [2], 11.8 upbm affinity estimate (log intensity, higher = more binding, comparable within an allelic series); in [8], 9.24 upbm affinity estimate (log intensity, higher = more binding, comparable within an allelic series).
Regarding CGGCGAGC, the binding signal in test [6] was 7.05 upbm affinity estimate (log intensity, higher = more binding, comparable within an allelic series); in test [8], 7.11 upbm affinity estimate (log intensity, higher = more binding, comparable within an allelic series).
Turning to CGCAGGCG, the binding signal in [6] is 7.28 upbm affinity estimate (log intensity, higher = more binding, comparable within an allelic series); in test [8], 7.07 upbm affinity estimate (log intensity, higher = more binding, comparable within an allelic series).
On to CGTCCCGC, for which the binding signal in [11] was 8.41 upbm affinity estimate (log intensity, higher = more binding, comparable within an allelic series); in test [12], 7.89 upbm affinity estimate (log intensity, higher = more binding, comparable within an allelic series); in test [13], 8.5 upbm affinity estimate (log intensity, higher = more binding, comparable within an allelic series); in test [2], 9.13 upbm affinity estimate (log intensity, higher = more binding, comparable within an allelic series); in [16], 8.35 upbm affinity estimate (log intensity, higher = more binding, comparable within an allelic series); in [18] it was 8.38 upbm affinity estimate (log intensity, higher = more binding, comparable within an allelic series). The binding signal in test [19] is 8.32 upbm affinity estimate (log intensity, higher = more binding, comparable within an allelic series).
